Results: PubChem BioAssay (NCATS)
Inconclusive results are not listed. The source made the active and inactive calls. The call rests on the fitted dose curve; in most records, active means well fitted inhibition curve with a large enough effect; inconclusive means small, poorly fitted or top-dose-only effect; inactive means flat fitted curve, though single readings scatter.

Experiments:
ECU = assay: qHTS profiling for inhibitors of Plasmodium falciparum proliferation (AID 504749); settings: P. falciparum in erythrocytes, SYBR Green DNA, 72 h; series mostly up to 28.7 µM
Outline: (§1)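 In a 72 h erythrocytic culture (37 C, humidified, 5% CO2) at 2.5% hematocrit and 0.3% starting parasitemia, compounds were tested; SYBR Green I in detergent lysis buffer stained parasite DNA overnight.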

FAB9 = assay: as above; settings: P. falciparum in erythrocytes, SYBR Green DNA, 72 h; series mostly up to 28.7 µM
Outline: as §1

GB4 = assay: as above; settings: P. falciparum in erythrocytes, SYBR Green DNA, 72 h; series mostly up to 28.7 µM
Outline: as §1

HB3 = assay: as above; settings: P. falciparum in erythrocytes, SYBR Green DNA, 72 h; series mostly up to 28.7 µM
Outline: as §1

ICS = assay: as above; settings: P. falciparum in erythrocytes, SYBR Green DNA, 72 h; series mostly up to 28.7 µM
Outline: as §1

JCK = assay: as above; settings: P. falciparum in erythrocytes, SYBR Green DNA, 72 h; series mostly up to 28.7 µM
Outline: as §1

N140 = assay: as above; settings: P. falciparum in erythrocytes, SYBR Green DNA, 72 h; series mostly up to 28.7 µM
Outline: as §1

P93_24 = assay: as above; settings: P. falciparum in erythrocytes, SYBR Green DNA, 72 h; series mostly up to 28.7 µM
Outline: as §1

P94_40 = assay: as above; settings: P. falciparum in erythrocytes, SYBR Green DNA, 72 h; series mostly up to 28.7 µM
Outline: as §1

PAD = assay: as above; settings: P. falciparum in erythrocytes, SYBR Green DNA, 72 h; series mostly up to 28.7 µM
Outline: as §1

PC15 = assay: as above; settings: P. falciparum in erythrocytes, SYBR Green DNA, 72 h; series mostly up to 28.7 µM
Outline: as §1

PC26 = assay: as above; settings: P. falciparum in erythrocytes, SYBR Green DNA, 72 h; series mostly up to 28.7 µM
Outline: as §1

PC49 = assay: as above; settings: P. falciparum in erythrocytes, SYBR Green DNA, 72 h; series mostly up to 28.7 µM
Outline: as §1

SC27B = assay: as above; settings: P. falciparum in erythrocytes, SYBR Green DNA, 72 h; series mostly up to 28.7 µM
Outline: as §1

TAB109 = assay: as above; settings: P. falciparum in erythrocytes, SYBR Green DNA, 72 h; series mostly up to 28.7 µM
Outline: as §1

TAB113 = assay: as above; settings: P. falciparum in erythrocytes, SYBR Green DNA, 72 h; series mostly up to 28.7 µM
Outline: as §1

TAB165 = assay: as above; settings: P. falciparum in erythrocytes, SYBR Green DNA, 72 h; series mostly up to 28.7 µM
Outline: as §1

CRL-7250 = normal cell line; assay: Cytotoxic Profiling of Annotated Libraries Using Quantitative High-Throughput Screening (AID 1296008); settings: Five cell lines viability, CellTiter-Glo ATP luminescence, 48-72 h
Outline: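 Cytotoxicity was measured as CellTiter-Glo ATP luminescence, read after 10 min at room temperature. Compound treatment of the cells lasted 48 or 72 hr at 37 degrees Celsius in a qHTS format.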

W2 = assay: qHTS profiling for inhibitors of Plasmodium falciparum proliferation (AID 504749); settings: P. falciparum in erythrocytes, SYBR Green DNA, 72 h; series mostly up to 28.7 µM
Outline: as §1

Measured: Potency
Further: nearly all actives have a fitted effect of over 60% in size.

CCCCC
inactive: ECU | FAB9 | GB4 | HB3 | ICS | JCK | N140 | P93_24 | P94_40 | PAD | PC15 | PC26 | PC49 | SC27B | TAB109 | TAB113 | TAB165

CCN(CC)CCOCCOC(=O)C(CC)(CC)c1ccccc1
inactive: CRL-7250

CN(Cc1ccccc1)Cc1ccccc1
inactive: ECU | FAB9 | GB4 | HB3 | ICS | JCK | N140 | P93_24 | P94_40 | PAD | PC15 | PC26 | PC49 | SC27B | TAB109 | TAB113 | TAB165

O=C(NCCNCC(O)COc1ccc(O)cc1)N1CCOCC1 (configuration not stated)
inactive: ECU | FAB9 | GB4 | HB3 | ICS | JCK | N140 | P93_24 | P94_40 | PAD | PC15 | PC26 | PC49 | SC27B | TAB109 | TAB113 | TAB165

CS(=O)(=O)OCC(O)C(O)COS(C)(=O)=O (configuration not stated)
inactive: ECU | FAB9 | GB4 | HB3 | ICS | JCK | N140 | P93_24 | P94_40 | PAD | PC15 | PC26 | PC49 | SC27B | TAB109 | TAB113 | TAB165

CC1(O)CCC(C(C)(C)O)CC1 (configuration not stated)
inactive: ECU | FAB9 | GB4 | HB3 | ICS | JCK | N140 | P93_24 | P94_40 | PAD | PC15 | PC26 | PC49 | SC27B | TAB109 | TAB113 | TAB165 | W2

[O-][N+](=Nc1ccccc1)c1ccccc1
inactive: ECU | FAB9 | GB4 | HB3 | ICS | JCK | N140 | P93_24 | P94_40 | PAD | PC15 | PC26 | PC49 | SC27B | TAB109 | TAB113 | TAB165 | W2

Nc1ncnc2c1ncn2[C@H]1CC[C@@H](CO)O1
inactive: ECU | FAB9 | GB4 | HB3 | ICS | JCK | N140 | P93_24 | P94_40 | PAD | PC15 | PC26 | PC49 | SC27B | TAB109 | TAB113 | TAB165 | W2

c1ccc(-n2cnnn2)cc1
inactive: ECU | FAB9 | GB4 | HB3 | ICS | JCK | N140 | P93_24 | P94_40 | PAD | PC15 | PC26 | PC49 | SC27B | TAB109 | TAB113 | TAB165 | W2

CCOC(C)OCC
inactive: ECU | FAB9 | GB4 | HB3 | ICS | JCK | N140 | P93_24 | P94_40 | PAD | PC15 | PC26 | PC49 | SC27B | TAB109 | TAB113 | TAB165 | W2

CCC(C)[C@@H](N)C(=O)O (some centres not stated)
inactive: ECU | FAB9 | GB4 | HB3 | ICS | JCK | N140 | P93_24 | P94_40 | PAD | PC15 | PC26 | PC49 | SC27B | TAB109 | TAB113 | TAB165 | W2

CCC(O)c1ccccc1 (configuration not stated)
inactive: ECU | FAB9 | GB4 | HB3 | ICS | JCK | N140 | P93_24 | P94_40 | PAD | PC15 | PC26 | PC49 | SC27B | TAB109 | TAB113 | TAB165 | W2

ClC(Cl)Cl
inactive: ECU | FAB9 | GB4 | HB3 | ICS | JCK | N140 | P93_24 | P94_40 | PAD | PC15 | PC26 | PC49 | SC27B | TAB109 | TAB113 | TAB165 | W2

CCOc1ccc(S(=O)(=O)O)c2cccnc12
inactive: ECU | FAB9 | GB4 | HB3 | ICS | JCK | N140 | P93_24 | P94_40 | PAD | PC15 | PC26 | PC49 | SC27B | TAB109 | TAB113 | TAB165 | W2

Cc1cc(=O)c(C(=O)N[C@@H](C(=O)N[C@@H]2C(=O)N3C(C(=O)O)=C(CSc4nnnn4C)CS[C@H]23)c2ccc(O)cc2)c[nH]1
inactive: ECU | FAB9 | GB4 | HB3 | ICS | JCK | N140 | P93_24 | P94_40 | PAD | PC15 | PC26 | PC49 | SC27B | TAB109 | TAB113 | TAB165 | W2

OC1OC[C@@H](O)[C@H](O)[C@@H]1O (some centres not stated)
inactive: ECU | FAB9 | GB4 | HB3 | ICS | JCK | N140 | P93_24 | P94_40 | PAD | PC15 | PC26 | PC49 | SC27B | TAB109 | TAB113 | TAB165 | W2
